This note sets out measurements from PubChem BioAssay (NCATS).

SMILES strings stand for the structures. Records with an inconclusive call do not appear. Values without a mark were called inactive. Activity calls are given as the source filed them. The call rests on the fitted dose curve; in most records, active means well fitted curve in the direction sought with a large enough effect; inconclusive means small, poorly fitted or top-dose-only effect, or another doubt; inactive means no such curve, though single readings can be large; an effect the other way counts as inactive or inconclusive.

A short description of assay [1]: qHTS Assay for Identifying Gametocytocidal Compounds (AID 743244).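 Further: actives lower the fluorescent signal which means gametocytes are killed.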 The following applies: P. falciparum 3D7 stage III-V gametocytes, alamarBlue, 72 h; max response: hits give low values. In outline:
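In this qHTS viability screen, late-stage 3D7 gametocytes are incubated with compound for 72 h, then with alamarBlue for 24 h; reduced resorufin fluorescence marks killing.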
Background: In qHTS, concentration-response curves come from the screen itself.

Assay [2] can be described thus: qHTS assay to identify small molecule inhibitors of chordoma cells - UCH-2 (AID 1259356). Further: series mostly up to about 46 µM.
A short description of assay [3]: P-glycoprotein substrates identified in KB-8-5-11 adenocarcinoma cell line, qHTS therapeutic library screen (AID 1346987). Further: series mostly up to about 44 µM; nearly all actives have a fitted effect of over 65% in size. The settings on record: outcome: dose series up to 44.5 µM unless noted. In short, it runs like this:
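P-gp-mediated resistance screen: KB-8-5-11 cells treated 72 h with compounds in dose-response. CellTiter-Glo viability.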
On the % scale 0 is the no-effect control and ±100 the full control effect.

Turning to `C/C(=C\C(=O)OCCCCCCCCC(=O)O)C[C@@H]1OC[C@H](C[C@@H]2O[C@H]2[C@@H](C)[C@H](C)O)[C@@H](O)[C@H]1O`, in assay [1], the max response was -6.76%. In addition, in assay [2], the Potency result is “inactive”.

With `CC1CCCC(C)N1NC(=O)c1ccc(Cl)c(S(N)(=O)=O)c1` (stereo not drawn), the max response in assay [1] was 7.73%. The Potency entry in assay [2] and in assay [3] was “inactive” each time.

As for `CCCCC/C=C\CCC(=O)N[C@H]1[C@H](Oc2c3cc4cc2Oc2ccc(cc2Cl)[C@@H](O[C@@H]2O[C@H](CO)[C@@H](O)[C@H](O)[C@H]2NC(C)=O)[C@@H]2NC(=O)[C@H](NC(=O)[C@@H]4NC(=O)[C@H]4NC(=O)[C@@H](Cc5ccc(c(Cl)c5)O3)NC(=O)[C@H](N)c3ccc(O)c(c3)Oc3cc(O)cc4c3)c3ccc(O)c(c3)-c3c(O[C@H]4O[C@H](CO)[C@@H](O)[C@H](O)[C@@H]4O)cc(O)cc3[C@@H](C(=O)O)NC2=O)O[C@H](CO)[C@@H](O)[C@@H]1O`, the max response in assay [1] was -6.11%. Further, the Potency result in assay [2] and in assay [3] was “inactive” throughout.
